An excerpt weighted towards active compounds, which were near 2.2% of everything screened.
VLA-4 inh: inhibition in a human VLA-4 binding assay. P13612. VLA-4 expressing cells, ligand binding flow cytometry. inhibition, % (about 7 µM as worked out from the volumes in the protocol). actives 0.2% (n = 330,000). AID 2557; in the data active = inhibition above about 50%
CHT allo act: allosterically activates the human high affinity choline transporter; CHT-expressing cells, membrane potential dye, choline EC20; active compounds read high; LV-AA mutant CHT in HEK293 cells; actives 0.49% (n = 310,000); B-score at 10 µM; AID 488977; Q9GZV3;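 active = initial fluorescence not abnormally high and integrated response B-score, plate-corrected, over 3 SD above library mean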
Target sequence (Q9GZV3 whole entry, looked up): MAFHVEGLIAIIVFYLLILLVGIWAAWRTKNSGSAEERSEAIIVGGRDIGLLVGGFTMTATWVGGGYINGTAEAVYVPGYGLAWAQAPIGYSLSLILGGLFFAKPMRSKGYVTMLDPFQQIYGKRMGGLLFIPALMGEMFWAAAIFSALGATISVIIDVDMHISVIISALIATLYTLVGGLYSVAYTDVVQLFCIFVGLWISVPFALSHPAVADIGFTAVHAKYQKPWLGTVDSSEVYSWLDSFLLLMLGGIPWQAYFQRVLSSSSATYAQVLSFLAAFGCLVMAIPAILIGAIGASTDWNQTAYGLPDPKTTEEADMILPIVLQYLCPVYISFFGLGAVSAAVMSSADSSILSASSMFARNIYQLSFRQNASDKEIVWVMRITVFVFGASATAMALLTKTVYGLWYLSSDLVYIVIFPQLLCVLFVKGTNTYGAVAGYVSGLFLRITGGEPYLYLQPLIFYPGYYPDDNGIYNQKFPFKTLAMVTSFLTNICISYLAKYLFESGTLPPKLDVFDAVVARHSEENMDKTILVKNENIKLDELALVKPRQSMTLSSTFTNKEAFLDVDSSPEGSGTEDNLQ
AI-2 QS mod: Vibrio harveyi AI-2 quorum sensing modulation. Vibrio harveyi JMH597 AI-2 luminescence/OD600 ratio, 9 h; active compounds read low; strain lacks LuxN and CqsS sensors; 0 = neutral-control median. activity change, % at 7.5 µM. actives 0.4% (n = 300,000); in the data active = activity change below about -75%, passing the limit was not always enough;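 also: luminescence divided by OD600 gain over 9 h not by final OD600 alone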
CHT inh: human CHT choline transport inhibition | Q9GZV3 | CHT-expressing cells, membrane potential dye, choline response; active compounds read low | B-score at 10 µM | actives 0.86% (n = 310,000);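 active = B-score over 3 SD under the library average, and starting fluorescence ratio not unusually high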;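 also: choline stimulus applied at its EC90 after an EC20 pre-addition; B-score computed on integrated fluorescence ratio after choline addition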
Platelet DG rel: modulates dense granule release in human platelets | human platelet-rich plasma, SFLLRN dense granule ATP release, luminescence | inhibition, %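 (compounds screened at 7.5 µM in platelet-rich plasma)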 | actives 0.22% (n = 300,000) | AID 1663;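 active = mean replicate score, as percent of positive control, at or above 50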
HIF act: HIF pathway transcriptional activation; U2OS HRE-luciferase reporter, luminescence; normalized: DMSO 0%, desferrioxamine 100%; AID 1910; activation, % at 7.5 µM (by protocol); actives 0.32% (n = 300,000);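 active = mean activation of at least 10% of the iron chelator positive control signal, with at least half of replicates also reaching 10%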
CHT inh conf: human CHT inhibition, confirmatory screen; actives 70% (n = 2,400); shares compounds with CHT inh; CHT-expressing cells, choline membrane potential dye; LV-to-AA substituted CHT, HEK293 cells; CHT activity remaining % of control (active compounds read low), % at 10 µM;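 active = choline transporter activity left, mean of duplicates at 10 µM, below buffer-only control mean minus 3 SD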;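 also: depolarization triggered by choline at its EC90 following an EC20 pre-addition; 0% = hemicholinium-3 full block and 100% = buffer-only control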
HEK293 MPD ctr: CHT inhibitor counter-screen hit in parental HEK293 cells; shares compounds with CHT inh; membrane potential dye, choline response; active = decrease or increase beyond buffer ±3SD; membrane potential ratio readout (active if shifted either direction beyond buffer ±3SD; no single direction) at 10 µM; actives 4% (n = 2,400);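 also: parental cells lack the transporter so any hit is non-specific; ratio is peak minus trough fluorescence over baseline after EC90 choline challenge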
Starred values were filed as active, the others as inactive; i = inactive; x = not tested or not shown.

SMILES	VLA-4 inh	CHT allo act	AI-2 QS mod	CHT inh	Platelet DG rel	HIF act	CHT inh conf	HEK293 MPD ctr
O=C(NCc1cccnc1)c1c(O)c2cccc3c2n(c1=O)CCC3	-4.4	i	7.6	i	0.6	-0.3	x	x
CN(C)S(=O)(=O)c1ccc(Cl)c(NC(=O)CNC2(C)CCS(=O)(=O)C2)c1 (stereo not drawn)	-1.4	x	x	x	x	x	x	x
Cc1cc(C)c(NC(=O)COC(=O)C2CCCCC2)c(C)c1	0.0	x	x	x	x	x	x	x
CCCCCn1c(=O)[nH]c2cc(C(=O)NCCN3CCC(C)CC3)ccc2c1=O	6.2	i	14.1	-6.13*	2.3	-0.3	i	i
COc1ccc(/C=C\C(=O)NCC(=O)N/N=C/c2ccc(O)cc2O)cc1	5.8	i	4.4	-5.47*	-1.4	0.1	i	i
CCSC(=S)c1c(C)[nH]n(-c2ccccc2)c1=O	-3.6	i	-9.2	-8.77*	1.5	0.0	i	i
CN(C)C1=NC[C@H](Cc2ccccc2)N1CCCC1CCCC1	20.9	i	x	i	x	x	x	x
CC(C)c1ccc(O)c(NC(=S)NC(=O)CCc2ccccc2)c1	-6.8	i	7.2	i	1.0	0.5	x	x
CCC(=O)N(CCC(c1ccco1)C(C)C)Cc1ccccc1 (stereo not drawn)	10.1	i	17.0	i	x	x	x	x
Cc1ccc(-n2cc(CN3CCN(Cc4nccn4C)CC3)c(-c3ccc(F)cc3)n2)cc1	-3.8	i	20.9	-6.4*	-1.7	0.2	28.7%*	i
N=c1c2c3c(sc2ncn1Cc1ccccc1)CCCC3	0.0	i	8.3	i	-19.7	0.4	x	x
CC1=C(C(=O)OCCOc2ccccc2)C(c2ccsc2)NC(=O)N1C (stereo not drawn)	-3.6	i	1.9	-6.48*	8.5	0.0	50.2%*	i
COC(=O)c1ccc(/C=C/C(=O)OCC(=O)c2ccc[nH]2)cc1	3.5	x	x	x	x	x	x	x
COCCCNC(=O)c1ccc(OC)c(OC2CCN(C(C)C)CC2)c1	12.0	i	9.4	-6.04*	-2.5	-0.2	36.4%*	i
O=C(COc1ccc2c(c1)oc(=O)c1ccccc12)NCCCN1CCOCC1	-5.0	i	16.3	i	9.6	0.2	x	x
CCc1nc(NCc2ccccn2)c2oc3ccccc3c2n1	3.7	i	52.1	i	-3.0	0.2	56.3%*	i
CCCCc1ccc(NC(=S)NCC2CCCO2)cc1 (stereo not drawn)	22.2	i	22.9	-10.7*	-2.5	0.3	49.0%*	i
CCOC(=O)c1[nH]c(C)c(C(=O)N2CCc3ccccc32)c1C	14.9	i	2.3	-6.03*	-4.1	0.5	i	2.43*
O=S(=O)(NCC(c1ccco1)N1CCc2ccccc2C1)c1ccc(F)cc1 (stereo not drawn)	2.0	i	7.4	i	-0.6	1.5	x	x
c1ccc(CCN2CCN(c3ncnc4c3cnn4-c3ccccc3)CC2)cc1	5.9	i	24.6	-5.34*	-9.8	0.3	34.1%*	i
CC(C)Sc1nc2ccc(Br)cc2[nH]1	21.6	i	12.8	-5.51*	-1.7	2.7	i	i
CCn1c(SCC(=O)c2ccc(O)c(O)c2)nnc1-c1ccc(C)cc1	-1.3	i	-1.3	i	-26.8	-0.2	x	x
CC(C)CNC(=O)C(=O)NCC1OCCCN1S(=O)(=O)c1cccs1 (stereo not drawn)	-5.4	i	11.4	i	-5.5	-0.1	x	x

Assay outcomes as filed in PubChem.
